From PubChem BioAssay (Tox21) come the findings set out here.

The nature of assay [1]: qHTS assay to identify small molecule antagonists of the thyroid receptor (TR) signaling pathway - cell viability counter screen (AID 743064). Also: nearly all actives have a fitted effect of over 50% in size. In a few lines: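 In rat pituitary GH3.TRE-Luc reporter cells co-exposed to compound and 1 nM T3 for 23.5 h, cytotoxicity was assessed with CellTiter-Fluor in the same wells, read by fluorescence.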
(In qHTS, concentration-response curves come from the screen itself.)

In assay [2] the target is Estrogen receptor (Homo sapiens) (UniProt P03372). Kind of assay: qHTS assay to identify small molecule antagonists of the estrogen receptor alpha (ER-alpha) signaling pathway (AID 743069; active = well fitted curve in the direction sought with a large enough effect in the signal ratio in the repeat runs, not every such curve was filed as active; the % refers to the signal ratio; also: potency is read from the fitted curve at half-maximal effect). Put shortly:
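A 17beta-estradiol challenge was applied right after compound transfer to ER-alpha-UAS-bla HEK293 cells previously kept in charcoal-stripped serum. Plates stood 18 hr at 37C and 5% CO2; fluorescence was read following 2 hr FRET substrate loading at room temperature.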

The target is the same in assay [3]. As to the kind of experiment: qHTS assay to identify small molecule agonists of the estrogen receptor alpha (ER-alpha) signaling pathway (AID 743075; calls by dose curve;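 also: HEK293 GripTite cells with ER-alpha and UAS-driven beta-lactamase reporter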).
The target is the same in assay [4]. Kind of assay: qHTS assay to identify small molecule agonists of the estrogen receptor alpha (ER-alpha) signaling pathway using the BG1 cell line (AID 743079). Also: nearly all actives have a fitted effect of over 20% in size. The following applies: BG1Luc4E2 cells, ERE-luciferase agonist, 22 h; activation: at 70.3 µM (top of the series).
Assay [5] is described as follows: qHTS assay to identify small molecule antagonists of the estrogen receptor alpha (ER-alpha) signaling pathway using the BG1 cell line - cell viability counter screen (AID 743081).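 Also: compound given together with 17beta-estradiol as the ER stimulus; nearly all actives have a fitted effect of over 45% in size.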 Also: potency is read from the fitted curve at half-maximal effect.
In a further assay the target is Aromatase (Homo sapiens) (UniProt P11511). As to the kind of experiment: qHTS assay to identify aromatase inhibitors (AID 743083). Also: nearly all actives have a fitted effect of over 55% in size.
Sequence of Aromatase (Homo sapiens) (P11511 whole entry, looked up): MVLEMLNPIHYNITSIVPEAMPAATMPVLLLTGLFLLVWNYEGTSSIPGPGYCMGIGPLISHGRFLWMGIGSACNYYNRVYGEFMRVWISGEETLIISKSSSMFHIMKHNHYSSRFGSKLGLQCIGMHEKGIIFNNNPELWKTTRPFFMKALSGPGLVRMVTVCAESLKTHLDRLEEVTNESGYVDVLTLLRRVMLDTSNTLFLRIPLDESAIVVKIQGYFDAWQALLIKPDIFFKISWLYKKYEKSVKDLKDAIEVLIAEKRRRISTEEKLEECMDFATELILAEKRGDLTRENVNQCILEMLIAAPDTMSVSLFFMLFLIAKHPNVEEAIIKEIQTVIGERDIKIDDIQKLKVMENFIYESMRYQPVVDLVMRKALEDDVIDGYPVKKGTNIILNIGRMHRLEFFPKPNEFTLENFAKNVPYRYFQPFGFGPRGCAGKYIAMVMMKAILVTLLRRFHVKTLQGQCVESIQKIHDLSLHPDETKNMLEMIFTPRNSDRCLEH
The nature of assay [6]: qHTS assay to identify aromatase inhibitors - cell viability counter screen (AID 743084).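 Also: cells stimulated with testosterone during compound exposure; nearly all actives have a fitted effect of over 55% in size.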 Also: potency is read from the fitted curve at half-maximal effect.
Assay [7] in a line: qHTS assay to identify small molecule that activate the aryl hydrocarbon receptor (AhR) signaling pathway - cell viability counter screen (AID 743086). Also: nearly all actives have a fitted effect of over 45% in size. Also: potency is read from the fitted curve at half-maximal effect. Put shortly:
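HepG2-AhR-luc (HG2L7.5c1) cells, 4000/well, were preincubated 5 h at 37C, exposed to compound in qHTS format for 24 hr at 37C, then given CellTiter-Fluor for 30 min; viability was read as fluorescence in the reporter wells.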

For assay [8], the target named is Peroxisome proliferator-activated receptor gamma (Homo sapiens) (UniProt P37231). Kind of assay: qHTS assay to identify small molecule agonists of the peroxisome proliferator-activated receptor gamma (PPARg) signaling pathway (AID 743094; active = well fitted activation curve with a large enough effect in the signal ratio in the repeat runs, not every such curve was filed as active; the % refers to the signal ratio). Put shortly: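 Cell-based bla reporter, HEK293H background, PPARg-driven UAS. Pre-incubation 5 h, 37C, 5% CO2. Compound 17 h, 37C. Substrate 1 h RT; fluorescence.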
Sequence of Peroxisome proliferator-activated receptor gamma (Homo sapiens) (P37231 whole entry, looked up): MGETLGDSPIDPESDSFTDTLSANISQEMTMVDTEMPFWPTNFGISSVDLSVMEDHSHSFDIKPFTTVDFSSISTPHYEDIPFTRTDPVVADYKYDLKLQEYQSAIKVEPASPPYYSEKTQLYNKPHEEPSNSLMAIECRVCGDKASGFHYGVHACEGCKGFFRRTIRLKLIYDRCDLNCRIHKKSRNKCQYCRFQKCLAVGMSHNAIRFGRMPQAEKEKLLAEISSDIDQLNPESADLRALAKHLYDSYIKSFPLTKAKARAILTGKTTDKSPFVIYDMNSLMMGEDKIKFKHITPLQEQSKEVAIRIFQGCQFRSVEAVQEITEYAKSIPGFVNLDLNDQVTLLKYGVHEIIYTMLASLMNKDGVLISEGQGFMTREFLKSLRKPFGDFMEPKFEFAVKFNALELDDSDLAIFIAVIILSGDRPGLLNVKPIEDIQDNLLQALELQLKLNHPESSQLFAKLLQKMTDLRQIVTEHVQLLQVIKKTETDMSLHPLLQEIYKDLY

Assay [9] shares this target. As to the kind of experiment: qHTS assay to identify small molecule antagonists of the peroxisome proliferator-activated receptor gamma (PPARg) signaling pathway (AID 743191; calls by dose curve; also: potency is read from the fitted curve at half-maximal effect; nearly all actives have a fitted effect of over 30% in size). Put shortly:
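GeneBLAzer PPARg UAS-bla HEK293H cells carrying a UAS-driven beta-lactamase reporter were plated at 3000 cells/well, preincubated 5 h at 37C, then given compound for 17 h at 37C; LiveBLAzer B/G FRET substrate was read after 1 h at room temperature.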

A short description of assay [10]: qHTS assay for small molecule agonists of the antioxidant response element (ARE) signaling pathway - cell viability counter screen (AID 743203; calls by dose curve; also: nearly all actives have a fitted effect of over 55% in size; also: potency is read from the fitted curve at half-maximal effect). Put shortly: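 Measured in the same wells as the beta-lactamase ARE reporter, this read-out is CellTiter-Glo luminescence from HepG2 ARE-bla cells given compounds for 16 hrs.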
Assay [11] in a line: qHTS assay for small molecule activators of the heat shock response signaling pathway - cell viability counter screen (AID 743209). Also: nearly all actives have a fitted effect of over 50% in size. Put shortly: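 Same-well multiplex: after 2.5 h room-temperature incubation with LiveBLAzer B/G substrate and fluorescence reading, CellTiter-Glo reagent was added to HSE-bla HeLa cells that had received compound for 5 h at 37 C; luminescence read after 30 min.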

The nature of assay [12]: qHTS assay for small molecule activators of the heat shock response signaling pathway (AID 743210; active = well fitted activation curve with a large enough effect in the signal ratio in the repeat runs, with a control signal flat, not every such curve was filed as active; the % refers to the signal ratio). Put shortly: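 Heat shock element–beta-lactamase HeLa reporter cells; qHTS with compounds for 5 h at 37 C; detection by FRET substrate fluorescence after 2.5 h at RT.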
A short description of assay [13]: qHTS assay to identify small molecule antagonists of the thyroid receptor (TR) signaling pathway (AID 743065). Also: nearly all actives have a fitted effect of over 55% in size. Also: potency is read from the fitted curve at half-maximal effect. In a few lines: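 GH3.TRE-Luc rat pituitary cells carrying two TR response elements driving luciferase were plated for 4 h, given compound plus 1 nM T3 (final), and incubated 23.5 h at 37 C. ONE-Glo luminescence measured reporter inhibition; CellTiter-Fluor fluorescence tracked cytotoxicity.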

The test system of assay [14] is thyroid hormone receptor (rat, GH3 cells). Kind of assay: qHTS assay to identify small molecule agonists of the thyroid receptor (TR) signaling pathway (AID 743066; calls by dose curve).
Assay [15] can be described thus: qHTS assay to identify small molecule antagonists of the estrogen receptor alpha (ER-alpha) signaling pathway - cell viability counter screen (AID 743074; calls by dose curve;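 also: HEK293 cells carrying ER-alpha-UAS-bla reporter stimulated with 17beta-estradiol; nearly all actives have a fitted effect of over 45% in size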).
The target in assay [16] is Aryl hydrocarbon receptor (Homo sapiens) (UniProt P35869). Kind of assay: qHTS assay to identify small molecule that activate the aryl hydrocarbon receptor (AhR) signaling pathway (AID 743085).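 Also: HG2L7.5c1 human HepG2 liver cells with stably integrated DRE-driven firefly reporter; nearly all actives have a fitted effect of over 15% in size.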 In a few lines: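 AhR agonist activity is inferred from enhanced light output of a DRE-controlled firefly luciferase reporter in HepG2 cells, measured with ONE-Glo following 24 h treatment at 37C.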
Sequence of Aryl hydrocarbon receptor (Homo sapiens) (P35869 whole entry, looked up): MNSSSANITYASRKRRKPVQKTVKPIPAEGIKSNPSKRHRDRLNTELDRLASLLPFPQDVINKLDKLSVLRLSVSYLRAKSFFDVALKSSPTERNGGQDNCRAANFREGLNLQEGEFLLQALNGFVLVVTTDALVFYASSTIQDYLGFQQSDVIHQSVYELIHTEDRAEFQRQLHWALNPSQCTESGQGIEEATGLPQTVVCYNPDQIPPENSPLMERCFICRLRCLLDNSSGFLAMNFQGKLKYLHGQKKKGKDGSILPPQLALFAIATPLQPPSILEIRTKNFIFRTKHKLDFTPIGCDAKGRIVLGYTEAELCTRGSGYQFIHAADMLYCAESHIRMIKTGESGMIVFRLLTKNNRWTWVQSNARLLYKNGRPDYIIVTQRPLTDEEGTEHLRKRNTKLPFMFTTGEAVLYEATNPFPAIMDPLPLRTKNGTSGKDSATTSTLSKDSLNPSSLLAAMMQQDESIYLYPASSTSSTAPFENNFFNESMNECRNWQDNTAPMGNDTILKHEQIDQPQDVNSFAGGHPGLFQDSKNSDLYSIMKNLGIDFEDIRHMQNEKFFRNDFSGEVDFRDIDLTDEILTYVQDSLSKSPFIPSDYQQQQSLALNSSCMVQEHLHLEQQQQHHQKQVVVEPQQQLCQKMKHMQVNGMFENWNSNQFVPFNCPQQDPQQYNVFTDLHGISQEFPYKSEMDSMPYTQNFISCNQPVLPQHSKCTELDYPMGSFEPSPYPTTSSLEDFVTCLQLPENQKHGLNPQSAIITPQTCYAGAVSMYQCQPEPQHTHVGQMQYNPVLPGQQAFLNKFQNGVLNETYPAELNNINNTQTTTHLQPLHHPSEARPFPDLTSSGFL

Assay [17] can be described thus: qHTS assay to identify small molecule antagonists of the peroxisome proliferator-activated receptor gamma (PPARg) signaling pathway - cell viability counter screen (AID 743194). Also: nearly all actives have a fitted effect of over 55% in size. Also: potency is read from the fitted curve at half-maximal effect. In a few lines:
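PPARg-UAS-bla HEK293H cells were plated, rested 5 h at 37 C, then treated with compounds plus rosiglitazone (50 nM final) for 17 h at 37 C; viability was then read by CellTiter-Glo luminescence after 30 min at room temperature.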

The nature of assay [18]: qHTS assay to identify small molecule antagonists of the estrogen receptor alpha (ER-alpha) signaling pathway using the BG1 cell line (AID 743080; calls by dose curve;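 also: BG1 cells stimulated with 17beta-estradiol alongside compound; nearly all actives have a fitted effect of over 25% in size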). In a few lines:
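After 5 days in phenol-red-free 10% charcoal-stripped FBS medium, BG1-Luc-4E2 cells were seeded, left 24 h at 37 C, co-treated with compounds and 17beta-estradiol for 21.5 h, then assayed for viability and luciferase.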

Assay [19] in a line: qHTS assay for small molecule agonists of the antioxidant response element (ARE) signaling pathway (AID 743202; active = well fitted activation curve with a large enough effect in the signal ratio in the repeat runs, not every such curve was filed as active; the % refers to the signal ratio; also: potency is read from the fitted curve at half-maximal effect). In a few lines: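 Following a 16 h, 37 C exposure of reporter HepG2 cells (ARE-driven beta-lactamase, 2,000 cells/well) to compounds, FRET substrate was applied for 2 h at room temperature and fluorescence intensity recorded.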

Structures are written as SMILES. Inconclusive results are not listed. The source made the active and inactive calls. Unless noted, calls follow the shape of the dose curve; as a rule, active = well fitted curve in the direction sought with a large enough effect in the repeat runs; inconclusive = weak or mixed curves; inactive = no such curve, though single readings can be large; an effect the other way counts as inactive or inconclusive.

Sequence of Estrogen receptor (Homo sapiens) (P03372 whole entry, looked up): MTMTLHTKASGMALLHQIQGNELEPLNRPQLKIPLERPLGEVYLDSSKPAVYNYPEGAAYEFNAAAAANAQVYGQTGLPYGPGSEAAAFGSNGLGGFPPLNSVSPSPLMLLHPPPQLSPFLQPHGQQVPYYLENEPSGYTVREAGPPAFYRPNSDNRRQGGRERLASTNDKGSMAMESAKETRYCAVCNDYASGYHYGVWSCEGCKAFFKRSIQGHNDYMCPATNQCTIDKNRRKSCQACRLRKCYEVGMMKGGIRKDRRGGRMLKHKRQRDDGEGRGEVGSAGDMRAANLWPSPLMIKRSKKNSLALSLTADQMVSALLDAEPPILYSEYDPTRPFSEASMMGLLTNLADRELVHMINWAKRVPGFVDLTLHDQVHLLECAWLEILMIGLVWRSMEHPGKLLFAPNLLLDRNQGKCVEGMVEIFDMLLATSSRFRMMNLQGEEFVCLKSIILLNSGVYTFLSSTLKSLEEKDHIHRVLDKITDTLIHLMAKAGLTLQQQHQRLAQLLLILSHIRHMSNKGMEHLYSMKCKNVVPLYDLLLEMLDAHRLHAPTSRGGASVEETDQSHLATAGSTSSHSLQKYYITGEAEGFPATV

As to `Oc1c(I)cc(I)c2cccnc12`, the Potency entry (in assay [1]; in assay [3]; in assay [4]; in assay [5]; in the assay with Aromatase (Homo sapiens); in assay [6]) was “inactive” throughout. The Potency entry in [7], in [8], in [10], in assay [11] and in assay [12] was “inactive” each time. Also, the Potency in assay [2] is 6.01 µM [cytotoxic] (active); in assay [9], 18.8 µM (active).

As to `C/C=C\C/C=C/CCCCCCCCOC(C)=O`, the Potency in assay [13] is 68.6 µM (active). For the same molecule, in assay [14], the call was inactive. In addition, the Potency result (in [15]; in [3]; in assay [4]; in [5]; in the assay with Aromatase (Homo sapiens); in assay [16]) was “inactive” in each case. The Potency entry in [7], in [17], in [10] and in [11] was “inactive” in each case.

`COc1ccccc1Oc1c(NS(=O)(=O)c2ccc(C(C)(C)C)cc2)nc(-c2ncccn2)nc1OCCO`: the Potency result in [1], in [2], in assay [3], in assay [4], in assay [18] and in assay [5] was “inactive” in each case. Besides, the Potency entry (with Aromatase (Homo sapiens); in [6]; in [16]; in assay [7]; in assay [8]; in [17]) was “inactive” in each case. The Potency entry in [10] and in assay [11] was “inactive” in each case.

Consider `OC[C@H]1O[C@@H](n2cnc3c(=S)nc[nH]c32)[C@H](O)[C@@H]1O`, for which the Potency is 23.7 µM (active) in [13], 3.76 µM (active) in assay [17], 3.35 µM (active) in assay [19] and 2.66 µM (active) in assay [10]. The outcome in assay [14] was inactive. Moreover, the Potency result (in assay [3]; in assay [4]; in assay [5]; in the assay with Aromatase (Homo sapiens); in [6]; in assay [16]) was “inactive” each time. In addition, the Potency result in assay [7], in [11] and in assay [12] was “inactive” in each case.

Consider `CC(=O)Nc1cc(S(=O)(=O)O)cc2cc(S(=O)(=O)O)c(N=Nc3ccccc3)c(O)c12`, for which the Potency entry (in [13]; in [15]; in assay [3]; with Aromatase (Homo sapiens); in assay [8]; in [17]) was “inactive” throughout. For the same molecule, the Potency result in assay [19], in [11] and in [12] was “inactive” each time. Besides, the result in [14] was inactive. Moreover, the values for the Potency in assay [5], in assay [6] and in assay [7] were 8.63 µM (active), 24.3 µM (active) and 19.3 µM (active), respectively.

As for `CC(C)=CC(=O)C=C(C)C`, the Potency result in assay [13], in [15], in assay [3], in assay [4], in [18] and in assay [5] was “inactive” in each case. Besides, the Potency entry (with Aromatase (Homo sapiens); in assay [6]; in assay [16]; in assay [7]; in assay [8]; in assay [17]) was “inactive” throughout. The Potency result in assay [11] and in assay [12] was “inactive” each time. For the same molecule, the call in assay [14] was inactive.

`N#CCCN(CCO)CCO`: the Potency entry in assay [13], in [2], in [15], in assay [3], in assay [4] and in [5] was “inactive” in each case. The Potency entry (in the assay with Aromatase (Homo sapiens); in [6]; in assay [16]; in [7]; in assay [17]; in assay [10]) was “inactive” each time. Besides, the Potency result in [11] and in assay [12] was “inactive” each time. In assay [14], the result was inactive.

Consider `C=CC(=O)OCC1CC2CC1C1CCC(COC(=O)C=C)C21` (configuration not stated), for which the Potency in assay [13] was 61.1 µM (active). The result in assay [14] was inactive. Moreover, the Potency entry (in [5]; with Aromatase (Homo sapiens); in assay [6]; in assay [7]; in assay [8]; in assay [10]) was “inactive” in each case.

As for `CN1C(=O)c2ccccc2C1=O`, the Potency result (in [13]; in the assay with Aromatase (Homo sapiens); in assay [6]; in assay [16]; in assay [7]; in [8]) was “inactive” each time. In addition, the Potency result in assay [10] is “inactive”. Further, the outcome in assay [14] was inactive.
